Consider 17 compounds from ChEMBL document CHEMBL1961873, “Compounds: GSK PKIS; Assays: Nanosyn kinase panel” (2012).

For assay [1], the system named is Epidermal growth factor receptor (Homo sapiens), P00533 [T790M]. The note with it: at 1 µM.
For assay [2], the system named is Epidermal growth factor receptor (Homo sapiens), P00533 [L858R,T790M]. As to conditions: at 0.1 µM.
The test system is the same in assay [3]. The note with it: at 1 µM.
The target in assay [4] is Ephrin type-A receptor 2 (Homo sapiens) (UniProt P29317). The note with it: at 0.1 µM.
The target is the same in assay [5]. The note with it: at 1 µM.
In assay [6] the target is T1, Ephrin type-A receptor 3 (Homo sapiens) (UniProt P29320).
T1 sequence (whole entry): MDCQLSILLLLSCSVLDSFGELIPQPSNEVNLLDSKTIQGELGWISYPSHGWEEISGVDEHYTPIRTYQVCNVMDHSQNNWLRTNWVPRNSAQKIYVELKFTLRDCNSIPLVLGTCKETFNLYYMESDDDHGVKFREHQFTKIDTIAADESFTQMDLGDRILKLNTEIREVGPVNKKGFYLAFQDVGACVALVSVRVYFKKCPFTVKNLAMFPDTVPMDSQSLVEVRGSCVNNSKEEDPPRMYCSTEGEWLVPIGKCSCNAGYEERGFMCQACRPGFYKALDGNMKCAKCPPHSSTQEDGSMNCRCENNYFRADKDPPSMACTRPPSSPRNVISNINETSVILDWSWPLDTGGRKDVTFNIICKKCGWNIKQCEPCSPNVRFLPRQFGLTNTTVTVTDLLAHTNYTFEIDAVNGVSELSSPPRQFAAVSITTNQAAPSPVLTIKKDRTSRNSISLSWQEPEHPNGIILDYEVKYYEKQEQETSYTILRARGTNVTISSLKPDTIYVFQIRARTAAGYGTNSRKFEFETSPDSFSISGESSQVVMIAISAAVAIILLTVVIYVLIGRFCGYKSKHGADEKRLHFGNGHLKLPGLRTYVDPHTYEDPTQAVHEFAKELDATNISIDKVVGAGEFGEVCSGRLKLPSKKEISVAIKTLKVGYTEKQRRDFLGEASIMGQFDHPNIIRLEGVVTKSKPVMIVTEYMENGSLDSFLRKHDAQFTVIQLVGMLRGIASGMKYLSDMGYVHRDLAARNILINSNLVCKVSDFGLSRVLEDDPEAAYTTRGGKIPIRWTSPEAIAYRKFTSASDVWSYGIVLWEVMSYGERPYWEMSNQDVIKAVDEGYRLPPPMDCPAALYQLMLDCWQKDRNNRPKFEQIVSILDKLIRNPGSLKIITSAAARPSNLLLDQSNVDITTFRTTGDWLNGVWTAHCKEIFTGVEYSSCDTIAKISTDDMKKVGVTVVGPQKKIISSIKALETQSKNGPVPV
The note with it: at 0.1 µM.

In assay [7] the target is T1, Ephrin type-A receptor 3 (Homo sapiens). The note with it: at 1 µM.
The target of assay [8] is Ephrin type-A receptor 4 (Homo sapiens) (UniProt P54764). The note with it: at 0.1 µM.
Assay [9] shares this target. The note with it: at 1 µM.
Assay [10] deals with T2, Ephrin type-B receptor 2 (Homo sapiens) (UniProt P29323).
T2 sequence (whole entry): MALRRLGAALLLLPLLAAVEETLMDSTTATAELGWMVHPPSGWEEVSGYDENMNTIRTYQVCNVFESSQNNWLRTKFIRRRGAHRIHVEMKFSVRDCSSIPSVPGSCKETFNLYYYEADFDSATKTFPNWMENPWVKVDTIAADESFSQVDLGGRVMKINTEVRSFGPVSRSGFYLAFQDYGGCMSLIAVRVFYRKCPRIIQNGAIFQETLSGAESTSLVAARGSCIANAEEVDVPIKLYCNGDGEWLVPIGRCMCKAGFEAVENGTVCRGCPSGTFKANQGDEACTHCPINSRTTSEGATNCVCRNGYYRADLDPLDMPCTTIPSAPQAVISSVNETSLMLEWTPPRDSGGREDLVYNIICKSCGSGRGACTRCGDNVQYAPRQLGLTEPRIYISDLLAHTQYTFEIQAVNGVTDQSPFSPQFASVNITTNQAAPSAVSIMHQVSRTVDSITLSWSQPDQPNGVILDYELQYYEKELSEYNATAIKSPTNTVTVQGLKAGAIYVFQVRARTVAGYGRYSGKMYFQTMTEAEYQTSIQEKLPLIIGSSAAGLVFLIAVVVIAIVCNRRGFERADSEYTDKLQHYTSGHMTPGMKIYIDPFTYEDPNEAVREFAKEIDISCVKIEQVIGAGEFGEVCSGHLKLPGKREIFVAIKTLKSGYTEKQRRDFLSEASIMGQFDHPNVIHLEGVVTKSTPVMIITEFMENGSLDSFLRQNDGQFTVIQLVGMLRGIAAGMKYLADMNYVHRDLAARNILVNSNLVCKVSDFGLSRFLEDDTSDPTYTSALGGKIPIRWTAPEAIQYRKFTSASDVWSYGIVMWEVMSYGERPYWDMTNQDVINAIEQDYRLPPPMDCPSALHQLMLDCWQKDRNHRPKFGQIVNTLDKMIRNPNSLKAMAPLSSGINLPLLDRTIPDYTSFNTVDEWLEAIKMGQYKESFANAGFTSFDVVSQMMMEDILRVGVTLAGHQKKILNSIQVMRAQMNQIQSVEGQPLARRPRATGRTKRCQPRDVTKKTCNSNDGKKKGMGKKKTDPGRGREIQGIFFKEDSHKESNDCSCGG
As to conditions: at 0.1 µM.

Ephrin type-A receptor 4 (Homo sapiens), sequence (P54764 whole entry): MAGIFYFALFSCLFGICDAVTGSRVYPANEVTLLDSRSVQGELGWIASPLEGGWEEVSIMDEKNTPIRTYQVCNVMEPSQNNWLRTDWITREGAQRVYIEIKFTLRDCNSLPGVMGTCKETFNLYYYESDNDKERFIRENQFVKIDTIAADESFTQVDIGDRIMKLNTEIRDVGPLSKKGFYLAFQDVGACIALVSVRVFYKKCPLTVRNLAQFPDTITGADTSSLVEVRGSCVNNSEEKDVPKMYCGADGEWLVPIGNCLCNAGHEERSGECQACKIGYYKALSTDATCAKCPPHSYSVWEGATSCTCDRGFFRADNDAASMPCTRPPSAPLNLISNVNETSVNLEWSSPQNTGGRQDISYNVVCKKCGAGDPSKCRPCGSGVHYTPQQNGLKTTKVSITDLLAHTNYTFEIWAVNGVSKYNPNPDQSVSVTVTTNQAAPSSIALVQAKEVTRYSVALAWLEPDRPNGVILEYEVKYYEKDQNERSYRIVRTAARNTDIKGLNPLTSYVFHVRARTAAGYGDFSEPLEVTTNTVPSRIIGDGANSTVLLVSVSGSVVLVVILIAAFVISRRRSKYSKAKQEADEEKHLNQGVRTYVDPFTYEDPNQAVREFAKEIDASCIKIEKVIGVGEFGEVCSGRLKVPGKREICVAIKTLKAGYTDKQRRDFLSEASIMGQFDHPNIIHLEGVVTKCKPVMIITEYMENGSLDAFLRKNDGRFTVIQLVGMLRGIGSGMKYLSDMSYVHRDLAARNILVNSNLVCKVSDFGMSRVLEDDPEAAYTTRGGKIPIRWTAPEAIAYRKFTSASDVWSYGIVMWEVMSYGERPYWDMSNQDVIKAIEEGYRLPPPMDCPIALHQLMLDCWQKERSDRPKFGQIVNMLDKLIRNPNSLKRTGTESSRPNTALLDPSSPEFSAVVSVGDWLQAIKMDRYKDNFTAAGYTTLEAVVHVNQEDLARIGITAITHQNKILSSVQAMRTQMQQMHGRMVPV
Epidermal growth factor receptor (Homo sapiens), P00533 [T790M], sequence (P00533 whole entry T790M): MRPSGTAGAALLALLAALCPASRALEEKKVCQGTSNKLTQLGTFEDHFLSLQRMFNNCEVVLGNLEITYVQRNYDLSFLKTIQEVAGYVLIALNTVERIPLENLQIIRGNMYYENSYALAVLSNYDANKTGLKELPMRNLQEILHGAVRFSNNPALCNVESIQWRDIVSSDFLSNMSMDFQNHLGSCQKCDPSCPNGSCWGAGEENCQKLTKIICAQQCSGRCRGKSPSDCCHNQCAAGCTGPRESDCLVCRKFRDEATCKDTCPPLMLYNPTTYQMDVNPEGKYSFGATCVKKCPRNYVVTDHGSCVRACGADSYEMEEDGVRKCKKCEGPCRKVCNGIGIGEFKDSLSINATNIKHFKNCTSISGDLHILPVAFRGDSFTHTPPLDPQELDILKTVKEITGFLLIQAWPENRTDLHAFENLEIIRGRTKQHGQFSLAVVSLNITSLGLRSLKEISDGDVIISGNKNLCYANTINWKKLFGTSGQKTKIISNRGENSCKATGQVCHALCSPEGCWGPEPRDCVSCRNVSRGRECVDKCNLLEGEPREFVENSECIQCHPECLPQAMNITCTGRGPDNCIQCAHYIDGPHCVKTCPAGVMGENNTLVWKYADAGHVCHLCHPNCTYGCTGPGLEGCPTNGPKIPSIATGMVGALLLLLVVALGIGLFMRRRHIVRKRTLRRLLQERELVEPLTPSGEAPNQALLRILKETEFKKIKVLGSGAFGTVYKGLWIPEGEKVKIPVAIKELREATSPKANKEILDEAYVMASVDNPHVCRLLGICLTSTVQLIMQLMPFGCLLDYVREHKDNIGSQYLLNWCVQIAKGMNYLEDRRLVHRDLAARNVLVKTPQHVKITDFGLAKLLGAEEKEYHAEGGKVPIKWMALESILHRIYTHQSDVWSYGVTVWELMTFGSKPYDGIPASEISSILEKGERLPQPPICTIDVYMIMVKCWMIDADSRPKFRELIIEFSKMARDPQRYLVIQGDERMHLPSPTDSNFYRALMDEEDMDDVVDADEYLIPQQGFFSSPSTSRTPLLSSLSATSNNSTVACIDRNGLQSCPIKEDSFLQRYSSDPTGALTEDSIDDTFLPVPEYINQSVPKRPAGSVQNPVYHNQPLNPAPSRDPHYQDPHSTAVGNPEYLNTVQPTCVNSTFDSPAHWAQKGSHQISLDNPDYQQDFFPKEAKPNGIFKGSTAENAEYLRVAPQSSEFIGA
Epidermal growth factor receptor (Homo sapiens), P00533 [L858R,T790M], sequence (P00533 whole entry T790M/L858R, looked up): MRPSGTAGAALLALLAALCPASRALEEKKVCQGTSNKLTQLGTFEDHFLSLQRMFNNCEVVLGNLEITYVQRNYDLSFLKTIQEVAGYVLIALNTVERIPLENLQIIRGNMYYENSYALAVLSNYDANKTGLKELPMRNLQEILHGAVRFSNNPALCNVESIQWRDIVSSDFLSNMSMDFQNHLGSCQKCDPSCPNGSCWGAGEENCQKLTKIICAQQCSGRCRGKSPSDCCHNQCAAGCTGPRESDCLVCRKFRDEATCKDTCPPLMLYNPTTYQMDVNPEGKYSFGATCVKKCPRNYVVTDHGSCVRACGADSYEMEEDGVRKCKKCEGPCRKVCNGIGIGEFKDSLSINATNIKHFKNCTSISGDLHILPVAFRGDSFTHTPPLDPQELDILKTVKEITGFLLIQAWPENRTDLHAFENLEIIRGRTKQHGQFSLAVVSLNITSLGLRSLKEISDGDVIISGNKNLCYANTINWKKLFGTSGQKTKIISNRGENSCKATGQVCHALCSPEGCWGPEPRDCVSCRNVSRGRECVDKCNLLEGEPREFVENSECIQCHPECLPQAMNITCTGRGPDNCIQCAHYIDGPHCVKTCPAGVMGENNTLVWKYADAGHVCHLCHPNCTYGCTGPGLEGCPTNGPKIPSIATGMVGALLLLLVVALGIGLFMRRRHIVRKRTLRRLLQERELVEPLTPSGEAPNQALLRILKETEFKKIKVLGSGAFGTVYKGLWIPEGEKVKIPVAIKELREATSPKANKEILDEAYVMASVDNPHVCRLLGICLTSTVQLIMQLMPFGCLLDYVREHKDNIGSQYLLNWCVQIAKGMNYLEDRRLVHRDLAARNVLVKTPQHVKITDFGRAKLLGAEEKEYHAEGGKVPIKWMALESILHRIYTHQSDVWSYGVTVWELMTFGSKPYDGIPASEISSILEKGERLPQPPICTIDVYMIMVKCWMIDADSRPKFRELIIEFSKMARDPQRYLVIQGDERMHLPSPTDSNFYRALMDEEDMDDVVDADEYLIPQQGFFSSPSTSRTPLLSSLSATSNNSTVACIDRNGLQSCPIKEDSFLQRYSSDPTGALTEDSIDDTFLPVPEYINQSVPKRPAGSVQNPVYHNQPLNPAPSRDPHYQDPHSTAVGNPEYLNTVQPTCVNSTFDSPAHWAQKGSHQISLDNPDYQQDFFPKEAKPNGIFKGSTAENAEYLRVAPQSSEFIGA
Ephrin type-A receptor 2 (Homo sapiens), sequence (P29317 whole entry): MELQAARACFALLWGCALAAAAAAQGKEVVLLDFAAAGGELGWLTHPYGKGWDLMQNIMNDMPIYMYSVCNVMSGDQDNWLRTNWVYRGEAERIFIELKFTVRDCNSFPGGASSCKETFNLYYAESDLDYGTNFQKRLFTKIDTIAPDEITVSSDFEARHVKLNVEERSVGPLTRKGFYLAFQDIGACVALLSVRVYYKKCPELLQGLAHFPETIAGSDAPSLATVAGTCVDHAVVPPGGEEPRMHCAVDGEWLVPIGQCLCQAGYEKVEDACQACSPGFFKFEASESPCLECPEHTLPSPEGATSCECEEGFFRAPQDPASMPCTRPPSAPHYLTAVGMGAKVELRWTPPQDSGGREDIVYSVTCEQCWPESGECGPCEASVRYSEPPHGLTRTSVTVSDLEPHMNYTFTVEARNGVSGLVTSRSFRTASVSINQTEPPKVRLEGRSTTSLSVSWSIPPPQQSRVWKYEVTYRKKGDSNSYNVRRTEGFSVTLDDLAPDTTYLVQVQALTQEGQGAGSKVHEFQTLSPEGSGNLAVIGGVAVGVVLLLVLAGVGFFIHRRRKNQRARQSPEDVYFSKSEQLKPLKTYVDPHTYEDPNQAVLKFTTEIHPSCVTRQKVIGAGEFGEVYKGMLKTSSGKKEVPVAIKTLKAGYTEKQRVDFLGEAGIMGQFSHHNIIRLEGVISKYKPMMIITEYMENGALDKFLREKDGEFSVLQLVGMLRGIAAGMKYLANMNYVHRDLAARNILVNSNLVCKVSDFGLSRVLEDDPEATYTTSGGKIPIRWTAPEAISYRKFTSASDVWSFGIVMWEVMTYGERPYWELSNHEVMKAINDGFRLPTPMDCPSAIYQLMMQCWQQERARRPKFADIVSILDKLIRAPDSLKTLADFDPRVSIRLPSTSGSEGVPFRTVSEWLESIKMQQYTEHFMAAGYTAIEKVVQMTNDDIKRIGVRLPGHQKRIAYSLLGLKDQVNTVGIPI

What is called inhibition is the change of the read-out against control, counted positive when it falls. Take `COc1cc2ncn(-c3cc(O[C@@H](C)c4ccccc4Cl)c(C(N)=O)s3)c2cc1OC`: the inhibition is 2.06% in assay [1]; 1.8% in [2]; 5.2% in assay [3]; 1.55% in assay [4]; 1.17% in assay [5]; 1.7% in [6]. Moreover, the inhibition in assay [7] was determined as 6.21%; in assay [8], 6.22%; in assay [9], 14.2%; in [10], 7.76%.

Turning to `CC(=O)Nc1cccc(C#Cc2cncnc2Nc2ccc(OCc3cccc(F)c3)c(Cl)c2)n1`, the inhibition in assay [1] is 9.1%; in assay [2], -2.43%; in assay [3], 3.75%; in assay [4], 2.75%; in [5], 1.53%; in assay [6], 0.44%. Further, the inhibition is 0.58% in [7], 1.13% in assay [8], 5.16% in assay [9] and -1.46% in [10].

For the compound `CS(=O)(=O)CCNCc1ccc(-c2ccc3ncnc(Nc4ccc(OCc5cccc(F)c5)c(C(F)(F)F)c4)c3c2)o1`, the inhibition in assay [1] was 3.43%; in [2], -0.63%; in assay [3], -1.62%; in assay [4], 0.17%; in assay [5] it was 1.21%; in assay [6], 3.24%. For the same compound, the inhibition in [7] came to 1.95%; in assay [8], 8.08%; in assay [9] it was 6.97%; in [10], 4.21%.

Take `COc1ccc(-c2ccncc2)cc1C(N)=O`: the inhibition was 2.61% in [1]; 3.26% in assay [2]; 3.22% in [3]; 0.83% in assay [4]; 0.98% in assay [5]; 2.75% in [6]. The inhibition in assay [7] came out at 4.65%; in assay [8], 6.67%; in [9] it was 8.05%; in assay [10], 5.39%.

Take `Fc1cccc(COc2ccc(Nc3ncnc4sc(-c5cccs5)cc34)cc2Cl)c1`: the inhibition is -3.04% in [4]; -2.75% in assay [5]; -3.5% in [6]; -1.54% in assay [7]; -0.88% in assay [8]; 2.82% in [9]. Besides, in [10], the inhibition was determined as 5.23%.

Regarding `[O-][S+]1CCN(Cc2ccc(-c3ccc4ncnc(Nc5ccc(OCc6ccccc6)c(F)c5)c4c3)o2)CC1`, the inhibition was 10.7% in assay [1]; 3.03% in assay [2]; 0.99% in assay [3]; 0.8% in [4]; -0.21% in assay [5]; 4.64% in assay [6]. Moreover, the inhibition was 4.32% in assay [7], 4.58% in assay [8], -1.51% in assay [9] and 4.14% in [10].

As for `CCn1c(-c2nonc2N)nc2ccncc21`, the inhibition in assay [1] is 0.29%; in [2] it was -1.07%; in assay [3], -0.45%; in [4] it was 1.93%; in assay [5], 1.77%; in assay [6], 0.73%. For the same compound, the inhibition in [7] was -0.12%; in assay [8], 5.04%; in assay [9], -7.03%; in [10], -0.84%.

In the case of `CCCN1CCC(Oc2cc(Nc3nc(Nc4cccc(F)c4C(N)=O)c4cc[nH]c4n3)c(OC)cc2Cl)CC1`, the inhibition in assay [1] is -0.49%; in assay [2], -2.63%; in [3], 2.79%; in assay [4], -1.48%; in [5] it was 0.75%; in [6], -0.71%. Besides, the inhibition in assay [7] was 2.51%; in [8], 3.96%; in assay [9], 9.42%; in assay [10], 5.31%.

Consider `Cc1nnc(-c2ccc(C)c(-c3ccc(C(=O)Nc4cccc(C#N)c4)cc3)c2)o1`, for which the inhibition in assay [1] was 2.44%; in assay [2], 0.19%; in assay [3] it was 2.34%; in [4], -0.29%; in [5], -0.3%; in assay [6], 4.6%. In addition, the inhibition turned out to be 2.95% in [7], 6.99% in [8], 4.3% in assay [9] and 5.86% in assay [10].

For the compound `CS(=O)(=O)CCNCc1nc(-c2ccc3ncnc(Nc4ccc(F)c(Cl)c4)c3c2)cs1`, the inhibition in assay [4] was determined as 2.15%; in assay [5] it was 1.65%; in assay [6], 2.83%; in [7], 4.56%; in assay [8], 11.7%; in [9] it was 21%. In addition, in assay [10], the inhibition was 13.7%.

For the compound `CC(C)=Cc1cccc2c1/C(=N/Nc1ccc(S(N)(=O)=O)cc1)C(=O)N2`, the inhibition in assay [1] was determined as 1.05%; in assay [2], 2.29%; in [3] it was 2.58%; in assay [4], 0.83%; in assay [5], 3.1%; in [6], 2.78%. In addition, the inhibition in [7] is 3.12%; in assay [8], 4.39%; in assay [9], 11%; in assay [10], 1.72%.

Consider `CCn1c(-c2nonc2N)nc2cncc(C(=O)N3CCNCC3)c21`, for which the inhibition in assay [1] turned out to be 3.72%; in assay [2] it was 0.98%; in assay [3], 3.56%; in [4], 1.29%; in [5], 1.16%; in [6], 3.57%. The inhibition in assay [7] was determined as 2.79%; in [8] it was 9.14%; in assay [9], 11.3%; in [10], 10.1%.

Consider `NCc1ccc(-c2nc(-c3ccc(Cl)c(O)c3)c(-c3ccncc3)[nH]2)cc1`, for which the inhibition in assay [1] turned out to be 0.46%; in assay [2] it was 0.24%; in [3], 5.04%; in assay [4], 2.14%; in assay [5], 8.19%; in assay [6] it was 3.13%. Moreover, the inhibition is 2.67% in assay [7], 4.74% in assay [8], 21.9% in assay [9] and -0.39% in assay [10].

With `CCc1cccc(NC(=O)Nc2ccc(Oc3ccc4nc(NC(=O)OC)[nH]c4c3)cc2)c1`, the inhibition is 1.6% in assay [1]; 3.59% in [2]; 4.31% in [3]; 49.4% in [4]; 65.7% in [5]; 13.9% in assay [6]. Also, the inhibition in assay [7] was found to be 10.1%; in assay [8] it was 52.3%; in assay [9] it was 72.3%; in assay [10], 44.5%.

With `COc1cc2c(cc1Nc1nc(N3CCc4ccccc43)c3cc[nH]c3n1)N(C(=O)CN(C)C)CC2`, the inhibition came to 2.36% in assay [1]; 3.77% in [2]; 9.23% in assay [3]; 2.22% in assay [4]; 2.11% in [5]; 2.13% in assay [6]. Moreover, the inhibition in assay [7] was determined as 0.93%; in [8], 3.39%; in assay [9] it was 6.36%; in [10] it was 2.81%.

Take `Cc1ccc(NC(=O)c2ccnc(N3CCCC3)c2)cc1-c1ccc(C(=O)NCC2CC2)cc1`: the inhibition was 0.9% in [1]; -0.13% in [2]; 2.67% in assay [3]; -2.27% in assay [4]; -2.02% in [5]; -0.85% in assay [6]. Besides, the inhibition in assay [7] was -0.25%; in [8] it was 7.04%; in [9], 5.58%; in assay [10], 4.55%.

Take `CCn1c(-c2nonc2N)nc2c(C#CC(C)(C)O)nc(OC[C@@H](N)c3ccccc3)cc21`: the inhibition was -1.79% in [1]; -0.23% in assay [2]; 0.54% in [3]; -1.19% in assay [4]; 0.2% in assay [5]; -1.62% in [6]. In addition, the inhibition in [7] was 7.71%; in assay [8], -5.47%; in [9], 6.31%; in assay [10], 5%.
